According to PubChem BioAssay AID1347426 (Functional Genomics Laboratory (NCATS/FGL), 2020):
The whole screen tested about 31,000 sequences, of which about 1,400 (4.5%) were called active.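 The calls were made as follows: active = median seed-adjusted z-score above 1 or below -1; inactive = the rest.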 The full list was thinned out, with actives kept by preference.

Assay: Novel Modifiers of Survival Motor Neuron (SMN) Protein: Gene Identification via Genome-wide siRNA Screen;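 also: luminescence tracks full-length SMN protein made from the SMN2 reporter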
Conditions: HEK293T SMN2-luciferase reporter, siRNA knockdown, 72 h; actives lie on both sides
How it was run: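 Genome-wide siRNA screen (10418 genes, 3 siRNAs each, 1 pmol per well) by reverse transfection in HEK293T cells stably carrying an SMN2-luciferase reporter; luminescence after 72 hours, normalized to negative-control siRNA, log10-transformed, MAD-scored.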

Sequence | median seed-adjusted z-score
GGCUGUAAACUGCGCAUCATT against APOBEC2 | 0.232 (inactive)
GCAGGGUCAUUACGACUCATT against PAX9 | -1.16 (active)
GACUGACAUUGAGAUUACATT against CCT3 | -0.416 (inactive)
GAUGAGACUUUGACUAUAATT against FGD6 | 0.536 (inactive)
CGCUUUUCGUUGUAAAUAUTT against NKX2-2 | -0.0805 (inactive)
GGAUUGAAGAUACUACAAATT against THOC1 | -3.04 (active)
CAUCGUCCAUGACAAGUCATT against GTF2IRD1 | -0.282 (inactive)
AAAUCAAGAUUCUUACUGATT against TPM3 | 0.111 (inactive)
CAGGUCAAGUGUUACCGAUTT against ZCCHC13 | -0.297 (inactive)
GACUGGAAAUGAUUCGAGATT against RTCD1 | 0.0794 (inactive)
GAUUGGACCUAACAAUGGATT against NEIL3 | 0.0736 (inactive)
GGUCCAAGCUGAUUACCCUTT against UNC13A | -2.1 (active)
CCCUGGUAGUUCCACACCATT against CRHBP | -0.0443 (inactive)
GGAAAAAUAUCCAGCAAAATT against UBE2E2 | -1.77 (active)
GAGUCACAAUUGAUCCGGATT against TOP2A | -0.187 (inactive)
CCCUGGUAGUCAAAAACGATT against PHKB | -0.142 (inactive)
GGACGAGAAUGGGAAGAUUTT against ARD1A | -1.05 (active)
GCUGAUGCAUUGCUCAUUATT against CCT6A | -0.286 (inactive)
CAAACAUCUAUGCAGCAAATT against MS4A8B | 0.207 (inactive)
CACGGUAUAUGUUAGAGUATT against DSG3 | 0 (inactive)
GAUUUAUGCUAGCUCUAAATT against CFL2 | -0.148 (inactive)
GGGUCAUCCGAGAAAAGAATT against ADAMTS17 | 0.257 (inactive)

Sequence | median seed-adjusted z-score
ACUCCUCUCUGUUAAUGGATT against LIN7C | 0.021 (inactive)
AUGGUUACCUGUUCACCUATT against SLC7A10 | -0.732 (inactive)
GAACAAUGAGUAUAUCCUATT against PPP2R5B | 0.237 (inactive)
AAUUCGAUAUGUUCAGCAATT against GPX4 | -1.18 (active)
GGCUAAUCGUGAACCGGAATT against DOCK8 | 0.243 (inactive)
CAAAUCUGCUCAUCGAAAATT against MID1 | -0.294 (inactive)
CUUUCUAGCAGUCACCAUATT against CIR | -0.197 (inactive)
CAAGGUUCUUGGUUGGGUATT against ZDHHC13 | -0.381 (inactive)
GGGCCUACUUUACAUCACATT against TXNDC14 | -2.39 (active)
GGACCACAAGGGAAUACAATT against KHDRBS1 | 0.0916 (inactive)
AGCCGACAGUGGUGCACUATT against PLA2G15 | 0 (inactive)
CGUGGGAUAUGUUGACGGATT against BTNL3 | 0 (inactive)
CCCUUGAAGGCAAAGAUCATT against OPRK1 | -1.08 (active)
GUAUGCGACUGGGAUCUUATT against HP | 0 (inactive)
GACUAUCUUUUUAGGCAAATT against BRIP1 | 0.312 (inactive)
GAUUGAAACUGACAAGACATT against DLST | 1.16 (active)
GAGCAAUGCUGACUAUCAATT against CNOT7 | 0.716 (inactive)
AGACUAUGAUAGAAUCCCATT against LGI3 | -0.0189 (inactive)
GGAUUACAGCAGGUGCAGATT against MED8 | -1.61 (active)
GGGCGAGCAUUUUCGAGAATT against USP7 | 0.105 (inactive)
CGGGCAUUCUUAUUAGUCATT against SLC2A2 | -0.498 (inactive)
GGGCAGAUGACACCUUUGATT against TCEB2 | 1.28 (active)

Sequence | median seed-adjusted z-score
GCAUCAACGCGGGAUUCCATT against TFAP4 | -0.0515 (inactive)
GAGUCACAAUCGCAUGAAATT against FKBP9 | 0.359 (inactive)
GGGAGUCUUUCUUCGGGAATT against ABCG1 | -0.609 (inactive)
GGCCGUUACUUACCAGAGUTT against UROD | 1.11 (active)
CCUUCUAAUUCGCAAGGUATT against REL | -0.358 (inactive)
CCUUUUACAUGUUCUAUUUTT against SIVA1 | 0.0451 (inactive)
GCUUGUAGCUCUUAAGGUUTT against PPP2CA | 0.731 (inactive)
GAAACCCUAUUACGAUGAATT against SOX30 | -0.167 (inactive)
GCACAAAUCUCAAUAUUCATT against GPSM3 | -0.641 (inactive)
ACCCUGCUAUACUCCCUAUTT against MAPKAPK3 | -0.506 (inactive)
CAUACACUCUACUCCUGCUTT against CDH26 | 0 (inactive)
GCUGCAACCUUGACUACUATT against RRM1 | -5.51 (active)
UGAUCAUUGUCCCUACAGATT against SERPINA3 | 0.125 (inactive)
GGAAUAUAAUAAGCGAAGATT against TAOK1 | -0.0533 (inactive)
CUAUAGAUGUGAUCAGUGUTT against ZNF32 | 0.034 (inactive)
GAUUAACCAAGGUUGAGAATT against CNGA1 | -1.08 (active)
GCAUCGACCGGGUUUAUGATT against KARS | -0.152 (inactive)
GCAUUCGAAUUAUAGAACATT against SLC16A14 | 0.464 (inactive)
GGAGAUUCAGAUCCUCAAATT against JAK3 | -0.0926 (inactive)
GACCGAGAAGUACCGCUGATT against HBZ | -0.0054 (inactive)
GGCCGGAGAUUAUCCUCAATT against MIXL1 | -0.204 (inactive)
CAAAUUUCCUGUUAAUCGATT against APPL1 | 0 (inactive)

Sequence | median seed-adjusted z-score
GCUCCAGUCUUUUCGCAAATT against DSG4 | -0.0211 (inactive)
GACUCAUCGUGAUGAGAUUTT against SLC7A9 | 0.194 (inactive)
CACGGUAUCUCAACCGGAATT against HGS | 1.16 (active)
GGAGUUACUCCAUUAACUATT against JARID1C | 0.372 (inactive)
GCAGAACUGCUGCUACAGATT against ANKZF1 | 0.176 (inactive)
GAGACAACAUGAAUGACAATT against CHGB | -1.29 (active)
UCAGUUUGCUGAGAACGAATT against TCEB1 | 1.08 (active)
CAACGGGACUAUUAUGAUATT against HNRNPC | -2.15 (active)
CCGGGACAGUGACAUCAUATT against ENDOD1 | -0.138 (inactive)
CCAGAGCAAAGGCUAUGAATT against ZNF350 | 0.133 (inactive)
GCUCGUUGGGACCAACUAATT against DYNC2H1 | -0.613 (inactive)
UGCCCUUGGCUAUCCCUGATT against SLC30A3 | -1.26 (active)
GAUCCUAUCUUACUAACCATT against IL7R | 0 (inactive)
CCUUCAAGGUCAACGUGUATT against KCNH3 | -0.509 (inactive)
CAAUCCAACUAGUAGUUCATT against SP4 | -0.088 (inactive)
GCUUUACCACCGUACGAAATT against MST4 | 0.343 (inactive)
GGAAACUCGUCGUUCAAUATT against IL13RA1 | 0.269 (inactive)
GGAGCAUAAAGUAGACCGATT against ABCA10 | -0.104 (inactive)
CAUCUGAUCCGGGAAAUCATT against GALNT14 | 0 (inactive)
GGAUGAGCAGUACCAGGCATT against PYCARD | 0.117 (inactive)
CGAGUACCGGGUCAAGAUATT against PLXND1 | -0.064 (inactive)
GGAAUUCGAGGAUUAUGCATT against HIAT1 | -0.0612 (inactive)

Sequence | median seed-adjusted z-score
GAACCUCAGUCAAAUCGAUTT against OXSR1 | -0.0682 (inactive)
GCAAGGAUAUGUACCAGAUTT against AGXT | 0.017 (inactive)
CCCUUUUCGUGGUCUAUGATT against LCMT2 | -0.0205 (inactive)
CAACGAUAGCUUAUCCCAATT against LPGAT1 | 0.625 (inactive)
GAAUGGAGAGAGAAUUGAATT against B2M | -0.367 (inactive)
GCAGCAUGAGAAUGUCAAATT against GPD1 | 0.558 (inactive)
CGUGGGCUCUAUCUACUAUTT against PUF60 | 2.26 (active)
GGUUAGGGCUUGACCCAAATT against HIBADH | 0.234 (inactive)
GCAGUUAUUGGUACUAAUATT against MOAP1 | 0.0405 (inactive)
ACCGUAUUCCUAUAUCUCATT against FOXA3 | 0.128 (inactive)
GCCUGAACCUCAUCCUUAUTT against ENPP1 | -0.273 (inactive)
CUACUGGAGCAACACUGUATT against NDUFA4 | 0 (inactive)
CGGUUCCUUUAUUACCAAATT against TNFRSF21 | 0.225 (inactive)
GGACCGCAGCAAUGACAUUTT against SH3KBP1 | -0.34 (inactive)
CGACGACGUGCAAGACCAATT against ZNF787 | -0.0628 (inactive)
GAACUCAUGUCCGACAUAATT against STX1A | 0 (inactive)
GCCGAAUUGUUUCUAGUUATT against PIN1 | 0.156 (inactive)
GGGCUACCAUCUCCUUUCATT against SLC23A3 | -0.254 (inactive)
CGCCGACUCUAUUCAUGCATT against RAB22A | 0.321 (inactive)
CGUCAUCCCUCAACAAGAATT against ATP2B2 | 1.37 (active)
